Over roughly 4,500 sequences, “median log2 fold change of GCK-ALFA target abundance (FLAG IP / Myc IP barcode read proportion)” has its median near 0.078; the lowest 2% begin near -0.6. Only a selection was taken, and the lowest values are over-represented in it overall.
B1: GBRAP_52_6086 (protein)
chain: MEERLEALAREIAAAVAAGDREGALALIEEAIKELSVEEIRRLLRLAAERVAALGEDAHVLFVDLLDEAEDLMIKAGISEEDALLIVGDAEAALAKAVAA
B2: GBRAP_52_6087 (protein)
chain: MEERLEKLAKEIAEAVAAGKRDEALALMEKAIKELSVEEIKKLFKLAAELVAKLGEEAEELFVDLLDEAEDLLIEAGISEEDALLIVGDAEAALAKAVAA
B3: GBRAP_160_4202 (protein)
chain: EEKVKKIIEELKEETEEVIKLLDEVSVEEAAVFAEVEFGSVLMLAVELGIENDEILDVIDEAGDKIVKYLKENKDASVEELKKKIKEITEEAIKKIKELA
B4: GBRAP_39_5664 (protein)
chain: EEDEENELLFEYYLAKAEGYRIKEGISDEELIERGKELLKAIAKEHPEIKELVEELLKEVDKGDEDVGLAAAGIALDYLEGLPIEEIKEHLEKLLKYVKK
B5: GBRAP_184_5111 (protein)
chain: KLLEETIKANNKEELEKKLTEVVEKAVKEKADLLVIVEIPNLTPEMAEIIMDKVAKAKEAGIKNVLVEIVSDNLSDEVIDTIDKKAKEYGLTNVVLAMKE
B6: GBRAP_153_3948 (protein)
chain: SMESKEKLEKAKKLIEKIKKSEDPTEYIKELAKLLASMNLEERLEVAKEFNSLSEETVYKIFLTLATEEGFSVEELLELTTELNEEQQAAALKAIVEAQK
B7: GBRAP_39_5630 (protein)
chain: EEEEELELLESLAEADLAKREVETGLPAEELYAELLARAREAAADDPELLALIERLAALAEEHGPEARERLAAAMAAYLAGLPKEDIKRLLTALIEELEA
B8: GBRAP_48_5830 (protein)
chain: MKIDLEKLEALVKETVEEMKELYEEAKKEGLSDEDILKMIKAELGDLALELEEEGYTKAADYLLERENRDELAKKLLELFKEGKYEEAYEYLLKKLKEAE
B9: GBRAP_160_4617 (protein)
chain: SSKIEELKKFVKEEFEEAKEMIEGETPEQRAAIVDVTIGEIILEAEELEVVSDESLEKIDEIGDELVETILENPDLTEEEVKELIDEAEKKIIEIIEEDE
B10: GBRAP_160_4619 (protein)
chain: SEKVEELKKFVEEEFEETKEMIVGQTPEERAAIVDVTIGEIILEAEELEVVSDETLDEIDEIGDELVETILANPDLTDEEIKALIDEAREKIIALIEKDE
B11: GBRAP_53_6397 (protein)
chain: SAATIAALLAELRALIAEVDADPTLDPEEVAARAGELLRAAVAAGAPAAELTALARELAAAVAARGLGVEVGTRLAATAAAAGAEEVAAVFTEAAVEDLE
B12: GBRAP_26_5497 (protein)
chain: FLEEILEELRREIKEILKDESPELQAAVIATAEDLLLEADEEIEENAEDEEKIKEAIEKAVEEMRKELERFGLSEEKIEKIVEALRRALEKVAERIKEEA
B13: GBRAP_52_5995 (protein)
chain: SAARIEAVAREIVALVLAGDREGARALIRKAFRELSDEEIVEMVRLATRLLMEDPRATDEDIRTFIDLVLDTAEEEGLDEETIADIIGAIATAIKEAELK
B14: GBRAP_125_3094 (protein)
chain: EEEALLAALRRLALALGFSEEEAEELAELAARSSLRQTLYALFAAEGYEELADLVEKLTEEQAREALLRLAAWLDAHPDASREEVVARAREIAEELLAAA
B15: GBRAP_160_4419 (protein)
chain: DELIEEVDELLDETEELVVELVEEGKREEAIAALRVGAGEILLLLDEDESVSEETEEKVDKILDETIKKFEENKDASPEEVRELLDKAREEILAVLKEGS
B16: GBRAP_137_3646 (protein)
chain: PNVTITKETIDDLVEINIEFDDPEKAEEAAELIRDVAHEHGALAVSIEINEDGTLEATIWVPKDKAQALIDALVTRLRTELGANVTVIDKDTGETTVVKA
B17: GBRAP_137_3669 (protein)
chain: MIEAEIELENGLAFARITVEGSKEELERAAEIAEDIAGEIPNLAVSVELSEDGTLVIDVFGTKEDVLKFLKELAKRLNKTVKVKTKNLETGEEKEEVIEP
B18: GBRAP_125_3101 (protein)
chain: MEEELLEALKRFALALGFSEEDAEEAAELAKKFSLKQTLIALLLAEGEEELAELVEKLTEEEAKEVLLKLDEYLKKNPNASKEEVLKKFKELVEEALKAS
B19: GBRAP_125_3102 (protein)
chain: EEEELLEALRRLALALGFSEEEAEEAARLAREFSLRQTLIALLLAEGEEELAELVEKLTEEQAKEVLRRLAEYLEAHPDATREEVVAKLRELVEEALAAA
B20: GBRAP_125_3104 (protein)
chain: SEEELLEDLKALALALGFSEEDAEEAARLAAEFSLKNTLIAILLAEGEEELAELVEKLTEEQAKEVLKKLAEYLKKHPNATKEEVIEKFKELVEEALAKS
B21: GBRAP_125_3103 (protein)
chain: EEEELLEALKALALALGFSEEDAEEAAELARRFSLKNTLIAILLAEGEEELAELVEKLTEEQAKEVLKKLAEWLKENPNASKEEVIKKLKELVEEALKKA
B22: GBRAP_184_5289 (protein)
chain: MVEEVVIEAENAEEAIKKIKEAAEKAKKEGKKLRLYLFLKNVDVEGFKKIAELLKELKEEGIIEDAIVEILDERTEEETDKFVEIADKAGIRLVIALSDE
B23: GBRAP_128_3375 (protein)
chain: VNEEFLKEIEELVEKMLESSVEEVRELTKKIVELLSKASLEEQEAAVEIILEKLPEFSVEKLEAIADVLREERKKASPELQELLADVEVEALNEAEEKEE
B24: GBRAP_184_5038 (protein)
chain: AIKEVTIEAKDLEELKAKLAELEEEMKNFKGDLIVHVKSPKFTKEMVEELMSTLKNMLDKGYISSATVGLDGEMTEEVVDLAVKLADEAGIKVVLALDEE
B25: GBRAP_11_2726 (protein)
chain: RKETILKFAKEAEALAKEIEKLIKEGPTKEGLEKLAKKAKALYEAAKKAGLPEDIVETLKIAAELLKEAIADPKNAEKYLREAAAAFRVAAGLLLLEAEE
B26: GBRAP_14_3852 (protein)
chain: IEELIKAVEETAKETKEMAKEVLPEHAEEVNKKIEELAKKIIKKIKEENLNKEEVAELMDEFAEELAKFIKEKGFANETEIAAIRATILNEAALKLDEIE
B27: GBRAP_150_3939 (protein)
chain: DLEELLLLAQGIETDLELALEPGFDKLKLAERALELAKDIAKESDEELKKLAEELIKLLEEAIKAIKAGAEEKEIQKLLEEALRKARELIEEIEKKIEEE
B28: GBRAP_9_7172 (protein)
chain: LKAAAAAAIAELREARDFILEIAPEAAAGAVDAAFDALIAALEAARADPTVTPEQFEATLAAGFAAIRAAAAAHLSPEVAAAVETEMLTVRDIADEKLDE
B29: GBRAP_95_7026 (protein)
chain: EDDQLLVDSLTEVLETYVDLGDEERAREAARRLVRALRENGILPLPKSISVEAAKLILEVALEELDLEELEALAKQLIEATKDEEVRKYAEAKIAEKRAR

target: GABARAP, O95166; experiment: median log2 fold change of GCK-ALFA target abundance (FLAG IP / Myc IP barcode read proportion) (log2 ratio); each designed protein is fused to an ALFA-tag nanobody in HEK293 cells to bring the named protein to FLAG-tagged glucokinase (GCK); Myc marks an untargeted standard; higher = target protein stabilised (more abundant); details: target protein: 3xFLAG-MCP-GCK-ALFA reporter; HEK293 landing pad (RPLP)
Sequence (O95166 whole entry, the tested form may be a part): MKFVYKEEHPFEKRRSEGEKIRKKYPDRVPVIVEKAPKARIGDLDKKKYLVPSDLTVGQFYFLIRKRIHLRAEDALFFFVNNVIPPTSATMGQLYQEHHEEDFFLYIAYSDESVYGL
Outline: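 An ALFA-nanobody-fused binder library was recombined into HEK293 landing-pad cells and induced with 2 μg mL^−1 doxycycline. Cells were transfected with a plasmid expressing a FLAG-tagged target and a Myc-tagged standard. After 48 h, lysates underwent anti-FLAG and anti-Myc immunoprecipitation, and circular RNA barcodes were reverse transcribed, amplified and sequenced. Target abundance is the per-binder median log2 ratio of FLAG to Myc barcode read proportions. Barcodes needed ≥10^−7 proportion in both replicates, binders ≥3 barcodes per replicate, and a 10^−6 pseudocount was added; the two replicates were pooled.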

In order of rising “median log2 fold change” value:
1. B21  -1.16
2. B13  -0.964
3. B20  -0.801
4. B10  -0.678
5. B1  -0.626
6. B18  -0.382
7. B3  -0.374
8. B19  -0.364
9. B9  -0.294
10. B2  -0.234
11. B22  -0.121
12. B15  -0.0618
13. B16  -0.0128
14. B28  -0.00921
15. B17  0.0022
16. B25  0.0545
17. B14  0.075
18. B24  0.0979
19. B4  0.132
20. B23  0.132
21. B27  0.139
22. B26  0.15
23. B7  0.159
24. B29  0.182
25. B8  0.224
26. B11  0.226
27. B6  0.294
28. B12  0.312
29. B5  0.326
